Records with an inconclusive call do not appear. Activity calls are given as the source filed them. How the source made its calls: active means hit-call score of the fitted dose curve at least 0.9, where 1 is the maximum; inconclusive means response in the unintended direction; inactive means score below 0.9.
test system: not listed separately; assay: ACEA_ER_AUC_viability: ACEA Biosciences xCELLigence Real-Time Cell Analysis on Estrogen Receptor Agonism for Viability (AID 2283782);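 further: continuous compound exposure with impedance area under curve over 80 h; hit means loss of impedance signal meaning reduced cell growth or viability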
Outline: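 T47D cells preconditioned in phenol red-free RPMI with charcoal-stripped FBS, then dosed with 8-point 1:4 series from 100 uM (up to 0.5% DMSO). Impedance monitored up to ~80 h; area-under-curve loss versus DMSO taken as viability.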

Row | SMILES | AC50 | outcome
1 | Nc1cc([N+](=O)[O-])ccc1Cl | 76.3 µM (active) | 
2 | Cc1cccc(C)c1C | 26.4 µM (active) | 
3 | Clc1cccc(Cl)n1 |  | inactive
4 | CC(C)C1CCC(O)CC1 (centres undefined) |  | inactive
5 | Nc1ccc(F)c([N+](=O)[O-])c1 | 26.5 µM (active) | 
6 | CCCC(=O)c1cc(O)c(O)cc1O |  | inactive
7 | CC(C)=CCC[C@H](C)CC=O |  | inactive
8 | CN(C)CCOCCN(C)C |  | inactive
9 | CCCCCCCCCCCCCCCC(=O)OC[C@H](O)[C@H]1OC(=O)C(O)=C1O | 39.2 µM (active) | 
10 | O=C=NC1CCC(CC2CCC(N=C=O)CC2)CC1 (centres undefined) | 28.5 µM (active) | 
11 | CCC(=O)OCCC(C)CCC=C(C)C (centres undefined) | 78.6 µM (active) | 
12 | CCCCCOC(=O)CCC |  | inactive
13 | CCCCCCCCCCCCCOS(=O)(=O)O | 73.8 µM (active) | 
14 | CCCOCC(C)O (centres undefined) |  | inactive
15 | C[Si](O[Si](C)(C)C)O[Si](C)(C)C |  | inactive
16 | COc1ccc(O)cc1 |  | inactive
17 | CN(C)C(=N)N=C(N)N |  | inactive
18 | CCCCCC(=O)OCCc1ccccc1 | 78.9 µM (active) | 
19 | NCCCN1CCOCC1 |  | inactive
20 | CCCCCC=CCC(=O)OC |  | inactive
21 | BrC1CCC(Br)C(Br)CCC(Br)C(Br)CCC1Br (centres undefined) | 8.63 µM (active) | 
22 | OCC(CO)(CO)COCC(CO)(CO)CO |  | inactive
23 | c1ccc2[nH]ccc2c1 |  | inactive
24 | CCCCCCCCCCCCCC(=O)O |  | inactive
25 | O=C1CCCCCCCCCCOCCCCO1 | 55.4 µM (active) | 
26 | CC1(C)C(=O)N(Br)C(=O)N1Cl |  | inactive
27 | Cc1ccc(S)cc1 |  | inactive

target: AR (gene 367) (UniProt P10275); assay: ACEA_AR_agonist_80hr: ACEA Biosciences xCELLigence Real-Time Cell Analysis on Androgen Receptor Agonism for Proliferation (AID 2283783);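 further: hits increase impedance growth signal above DMSO baseline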
Outline: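 Proliferation of 22Rv1 prostate cancer cells tracked by electrical impedance, endpoint taken at 80 hours after dosing. Eight-point 1:4 dilutions from 100 uM maximum final, duplicate; testosterone and MG132 as positive controls, assay media as negative.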

Sequence of AR (gene 367) (P10275 whole entry, looked up): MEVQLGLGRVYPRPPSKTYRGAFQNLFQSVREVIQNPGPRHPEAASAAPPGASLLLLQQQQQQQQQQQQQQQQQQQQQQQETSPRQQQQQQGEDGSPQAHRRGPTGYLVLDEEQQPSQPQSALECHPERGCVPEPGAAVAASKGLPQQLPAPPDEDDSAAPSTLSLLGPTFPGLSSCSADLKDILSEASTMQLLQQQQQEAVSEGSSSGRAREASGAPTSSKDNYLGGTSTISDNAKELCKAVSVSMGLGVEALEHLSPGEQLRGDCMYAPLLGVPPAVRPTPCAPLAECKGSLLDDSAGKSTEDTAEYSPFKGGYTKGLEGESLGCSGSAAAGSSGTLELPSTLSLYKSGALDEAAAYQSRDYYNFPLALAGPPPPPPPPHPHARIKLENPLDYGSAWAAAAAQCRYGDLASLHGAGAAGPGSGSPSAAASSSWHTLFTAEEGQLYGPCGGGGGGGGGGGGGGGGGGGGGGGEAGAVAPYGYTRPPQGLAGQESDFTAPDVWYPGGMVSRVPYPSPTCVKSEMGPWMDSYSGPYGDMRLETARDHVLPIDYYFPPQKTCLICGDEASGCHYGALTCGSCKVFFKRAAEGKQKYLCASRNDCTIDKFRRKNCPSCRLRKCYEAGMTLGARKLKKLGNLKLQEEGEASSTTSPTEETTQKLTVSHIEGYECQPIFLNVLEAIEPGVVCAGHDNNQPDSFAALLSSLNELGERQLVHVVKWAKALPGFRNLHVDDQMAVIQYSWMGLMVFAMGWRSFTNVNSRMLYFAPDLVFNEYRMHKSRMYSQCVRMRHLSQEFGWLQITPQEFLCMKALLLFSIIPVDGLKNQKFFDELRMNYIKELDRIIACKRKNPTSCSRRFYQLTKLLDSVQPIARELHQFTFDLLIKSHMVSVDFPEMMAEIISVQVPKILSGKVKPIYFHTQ

Row | SMILES | outcome | AC50
28 | O=Nc1ccc(Nc2ccccc2)cc1 | inactive | 
29 | CCCCCCCCCCCCCOS(=O)(=O)O | inactive | 
30 | CCCOCC(C)O (centres undefined) | inactive | 
31 | C[Si](O[Si](C)(C)C)O[Si](C)(C)C | inactive | 
32 | O=c1cc(-c2ccccc2)oc2cc(O)cc(O)c12 |  | 0.0729 µM (active)

target: AR (gene 367) (UniProt P10275); assay: ACEA_AR_antagonist_80hr: ACEA Biosciences xCELLigence Real-Time Cell Analysis on Androgen Receptor Antagonism for Proliferation (AID 2283787);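 further: 22Rv1 human prostate cancer cells with growth followed by electrical impedance; hits lower the impedance growth signal relative to DMSO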
Outline: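 22Rv1 cells in assay medium, growth tracked by electrical impedance; compounds eight-point 1:4 dilutions from 100 uM final, duplicate plates. Endpoint at 80 h; loss of signal versus DMSO.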

Row | SMILES | outcome | AC50
33 | O=Nc1ccc(Nc2ccccc2)cc1 | inactive | 
34 | CCC/C=C/C=O | inactive | 
35 | CCN(CC)c1ccc(C(=C2C=CC(=[N+](CC)CC)C=C2)c2ccc(S(=O)(=O)O)cc2S(=O)(=O)[O-])cc1 | inactive | 
36 | CCCCCCCCCCCCCCCC(=O)OC[C@H](O)[C@H]1OC(=O)C(O)=C1O |  | 7.84 µM (active)
37 | O=C[C@@H](O)[C@H](O)[C@H](O)CO | inactive | 
38 | C[Si](O[Si](C)(C)C)O[Si](C)(C)C | inactive | 
39 | COc1ccc(O)cc1 | inactive | 
40 | CCCCC[Si](OCC)(OCC)OCC | inactive | 
41 | NCCCN1CCOCC1 | inactive | 
42 | BrC1CCC(Br)C(Br)CCC(Br)C(Br)CCC1Br (centres undefined) | inactive | 
43 | c1ccc2[nH]ccc2c1 | inactive | 
44 | O=c1cc(-c2ccccc2)oc2cc(O)cc(O)c12 | inactive | 
